Measurements: PubChem BioAssay (NCI)
The panel holds about 79,000 compounds, 15% with a hit somewhere; the sample as a whole holds those more often. Values without a mark were called inactive. Activity calls are given as the source filed them. No stated cut-off is given here; in the data, active means growth inhibition above about 70%; inactive means the rest.

What was measured:
[1] = NCI Yeast Anticancer Drug Screen. Data for the rad50 strain (AID 155);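 further: 0% = growth of vehicle-only cultures of the same strain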; conditions: S. cerevisiae rad50 strain growth inhibition, active compounds read high
In short: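 Inhibition values express reduced yeast growth in compound-treated cultures relative to vehicle-treated controls.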

[2] = NCI Yeast Anticancer Drug Screen. Data for the mec2-1 strain (AID 157); conditions: S. cerevisiae mec2-1 strain, active compounds read high
In short: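 Readout is yeast growth inhibition, normalised to vehicle-treated controls, in the mec2-1 strain exposed to compound.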

[3] = NCI Yeast Anticancer Drug Screen. Data for the sgs1 mgt1 strain (AID 161);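 further: 0% = growth of cultures given vehicle only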; conditions: S. cerevisiae sgs1 mgt1 strain, active compounds read high
In short: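 This yeast growth screen uses a strain with defined DNA-repair lesions; compound-treated growth is compared with vehicle-treated growth.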

[4] = NCI Yeast Anticancer Drug Screen. Data for the cln2 rad14 strain (AID 165);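 further: 0% = growth equal to vehicle treated cultures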; conditions: S. cerevisiae cln2 rad14 strain, active compounds read high
In short: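 Relative to vehicle controls, growth inhibition of compound-treated cln2 rad14 yeast was recorded.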

[5] = NCI Yeast Anticancer Drug Screen. Data for the bub3 strain (AID 167); conditions: S. cerevisiae bub3 mutant strain, active compounds read high
In short: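 Steps: expose the mutant yeast strain to compound; grow alongside vehicle-treated cultures; measure growth; express inhibition against the vehicle cultures.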

[6] = NCI Yeast Anticancer Drug Screen. Data for the mlh1 rad18 strain (AID 175); conditions: S. cerevisiae mlh1 rad18 strain growth inhibition, active compounds read high
In short: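 Test agents were incubated with a yeast strain of defined genotype (DNA damage repair defect). Inhibition of growth was derived by comparison with vehicle-exposed cultures.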

[7] = at 5.0 µM (retest, dose inferred, filed as 0.5)
[8] = at 50.0 µM (retest, dose inferred, filed as 5.0)

Row | SMILES | growth inhibition [1, 7] | growth inhibition [1, 8] | growth inhibition ([1]; at 50.0 µM) | growth inhibition [2, 7] | growth inhibition [2, 8] | growth inhibition ([2]; at 50.0 µM) | growth inhibition [3, 7] | growth inhibition [3, 8] | growth inhibition ([3]; at 50.0 µM) | growth inhibition [4, 7] | growth inhibition [4, 8] | growth inhibition ([4]; at 50.0 µM) | growth inhibition [5, 7] | growth inhibition [5, 8] | growth inhibition ([5]; at 50.0 µM) | growth inhibition [6, 7] | growth inhibition [6, 8] | growth inhibition ([6]; at 50.0 µM)
1 | CC/C(=C(\CC)c1ccc(O)c(CN(C)C)c1)c1ccc(OC)cc1 | 9% | 87% (active) | 98.5% (active) | 9% | 84% (active) | 86.3% (active) | 12% | 99% (active) | 99.6% (active) | 0% | 98% (active) | 97.8% (active) | -28% | 95% (active) | 94.8% (active) | 3% | 98% (active) | 98.6% (active)
2 | Nc1nc(N)c2cc(S(=O)c3ccc4ccccc4c3)ccc2n1 (stereo not given) | 4% | 17% | 24.2% | 29% | 64% | 79.2% (active) | 2% | 9% | 19.5% | -1% | -18% | -42.4% | -21% | -19% | -13.9% | -4% | 3% | 13.5%
3 | CN1C=CC(C(O)(c2ccccc2)c2ccccc2)CC1 (stereo not given) | -2% | 1% | 1.25% | -6% | 8% | 19.3% | 2% | 0% | 10% | -5% | 4% | 51.6% | -5% | -3% | 16.7% | -4% | 5% | 22.8%
4 | O=C(Nc1ccccc1F)C(Br)C(Br)c1ccccc1 (stereo not given) | 6% | 97% (active) | 98.6% (active) | 8% | 90% (active) | 99% (active) | 23% | 97% (active) | 99.4% (active) | 6% | 36% | 99.1% (active) | -1% | 95% (active) | 99% (active) | 29% | 95% (active) | 98.9% (active)
5 | CC[N+]1(C)CCC(O)(/C=C/c2ccccc2)C(C(=O)/C=C/c2ccccc2)C1 (stereo not given) | 7% | 98% (active) | 99.3% (active) | 11% | 99% (active) | 99.7% (active) | 12% | 54% | 99.2% (active) | 8% | 98% (active) | 83% (active) | 7% | 99% (active) | 99.3% (active) | 11% | 99% (active) | 99.3% (active)
6 | O=C(/C=C/C(=O)OCCCl)OCCCl | 5% | 95% (active) | 69.2% | -24% | 85% (active) | 82.2% (active) | 4% | 62% | 92.5% (active) | 4% | 27% | -22.8% | 46% | 91% (active) | 71.2% (active) | 4% | 95% (active) | 95.2% (active)
7 | Clc1ccc(-c2noc(CN3CCCCC3)n2)cc1 | 10% | 38% | 66% | 0% | 24% | 15.2% | 2% | 62% | 49.6% | -7% | 21% | 73.3% (active) | -1% | 25% | 71.9% (active) | -4% | 24% | 67.3%
8 | COc1ccc(C(=O)Nc2ccc(O)c(=O)cc2)cc1 | 2% | 42% | 93.5% (active) | 38% | 59% | 17.8% | 25% | 66% | 73.3% (active) | 14% | 2% | -60.6% | 16% | 15% | 87.4% (active) | 21% | 77% (active) | 55.6%
9 | Cc1ccc(S(=O)(=O)n2c3c(c4ccccc42)CCN2C(=O)C(S(=O)(=O)c4ccccc4)=CCC32)cc1 (stereo not given) | 65% | 97% (active) | 94.6% (active) | 71% (active) | 98% (active) | 95.7% (active) | 74% (active) | 98% (active) | 97.5% (active) | 71% (active) | 98% (active) | 97.9% (active) | 29% | 97% (active) | 97.5% (active) | 78% (active) | 97% (active) | 95.8% (active)
10 | O=C(c1ccc([N+](=O)[O-])cc1)N1CCCSC1=S | 19% | 27% | 26.8% | -7% | 12% | 22.2% | 10% | 21% | 31.6% | 21% | 27% | 27.2% | 6% | 11% | 16% | 11% | 31% | 60.5%
11 | Cc1c2cc[n+](C)cc2c(C)c2c1sc1ccccc12 | 21% | 97% (active) | 39.4% | -2% | 98% (active) | 91.2% (active) | 18% | 99% (active) | 90.8% (active) | 4% | 97% (active) | 91.5% (active) | 16% | 99% (active) | 92.7% (active) | 8% | 97% (active) | 91.5% (active)
12 | Cc1ccc(/C=C2\CN(C)CC3=C2NC(=S)NC3c2ccc(C)cc2)cc1 (stereo not given) | 31% | 40% | 30.2% | 18% | 54% | 4.2% | -31% | 21% | 30.6% | 18% | 33% | 16.7% | -10% | 44% | 20.1% | 26% | 48% | 58.3%
13 | N#C/C=C(\c1ccccc1)c1c[nH]c2ccccc12 | -144% | 97% (active) | 97.5% (active) | -46% | 99% (active) | 98.1% (active) | -62% | 98% (active) | 98.7% (active) | -58% | 98% (active) | 95.8% (active) | -63% | 97% (active) | 97% (active) | -120% | 98% (active) | 98.2% (active)
14 | O=C(CC1(O)C(=O)Nc2c(Cl)cc(Cl)cc21)c1ccc(Br)cc1 (stereo not given) | 3% | 3% | 93.1% (active) | -9% | -9% | 92% (active) | -23% | -23% | 92% (active) | -8% | -8% | 91.8% (active) | 7% | 7% | 94.3% (active) | -1% | -1% | 92.7% (active)
15 | CCCCC(CCc1ccccc1)(C(=O)O)c1ccccc1 (stereo not given) | 88% (active) | 99% (active) | 99.4% (active) | 87% (active) | 99% (active) | 99.5% (active) | 68% | 99% (active) | 99.7% (active) | 88% (active) | 99% (active) | 99% (active) | 72% (active) | 99% (active) | 99.5% (active) | 92% (active) | 99% (active) | 99.4% (active)
16 | CC(=Nc1ccc(N(C)C)cc1)c1ccccc1 | -8% | 60% | 69.7% | -11% | 78% (active) | 54.8% | -5% | 70% (active) | 46% | -26% | 53% | 45.4% | -15% | 88% (active) | 71.7% (active) | -15% | 78% (active) | 71% (active)
17 | O=C(O)c1ccccc1Cc1ccc2c(c1)Cc1ccccc1-2 | 2% | 76% (active) | 62.5% | -5% | 67% | 66.3% | 6% | 89% (active) | 63.5% | -19% | 88% (active) | 71.2% (active) | -6% | 68% | 50.4% | 14% | 80% (active) | 79.2% (active)
18 | Cc1ccc(/C=C2\CCCc3ccccc3C2=O)cc1 | 0% | 7% | 51.3% | 7% | 23% | 7.9% | 8% | 33% | 55.8% | -11% | -11% | 11.3% | 59% | 81% (active) | 72.3% (active) | 7% | 23% | 55.1%
19 | O=[N+]([O-])c1ccc(Cl)cc1C=NC12CC3CC(CC(C3)C1)C2 | 15% | 16% | 80.8% (active) | 12% | 13% | 69% | 16% | 23% | 22.4% | 3% | 14% | 8.55% | 4% | 9% | 4.2% | 13% | 15% | 54.6%
20 | C=C(CCC(C)C1CCC2(C)C3=C(CC(O)C12C)C1(C)CCC(O)C(C)(C)C1CC3)C(C)C(=O)O (stereo not given) | 11% | 88% (active) | 84.1% (active) | 15% | 91% (active) | 83% (active) | 20% | 90% (active) | 84.8% (active) | 40% | 96% (active) | 87.3% (active) | 29% | 94% (active) | 80.9% (active) | 30% | 95% (active) | 82.7% (active)
